Assay outcomes deposited in PubChem by National Center for Advancing Translational Sciences (NCATS).
A selection: hits, their analogues and other compounds. The true share with any hit is near 10%.
KB-3-1 tox: qHTS assay for MDR1-selective chemotherapeutics: Primary screen using the parental adenocarcinoma cell KB-3-1. KB-3-1 viability, CellTiter-Glo ATP luminescence, 72 h. Potency, µM (titrated, usually from 46.1 µM), most hits filed as cytotoxic. hit rate 1.4% among 400,000. AID 1347075, 2019; note: % is set by controls: 0 for no effect and ±100 for the full control effect; nearly all actives have a fitted effect of over 60% in size
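Parental KB-3-1 viability, qHTS format: 72 h compound exposure, 37 °C; CellTiter-Glo; media-only wells and DMSO plates as controls; concentration-effect fits on corrected data.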
SW480 rereplic: A quantitative high throughput screen for small molecules that induce DNA re-replication in SW480 colon adenocarcinoma cells. hit rate 1.8% among 340,000. SW480 DNA re-replication, Hoechst DNA content imaging, 48 h. Potency, µM (highest dose often 46.1 µM), without a hit: at the top dose re-replication activation, most hits filed as activators. AID 624297, 2012; note: % of control where 0% means no effect; nearly all actives have a fitted effect of over 55% in size
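Per well, 250 cells were exposed to pinned compound for 48 hr. Nuclear DNA was visualised with Hoechst (40 min, 37 C) and total object intensity recorded by fluorescence scanning.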
RORg inh: qHTS for inhibitors of ROR gamma transcriptional activity; Nuclear receptor ROR-gamma (Mus musculus), P51450; Drosophila S2 Gal4-RORgamma UAS-luciferase reporter, 20 h; Potency, µM (highest dose often 53.6 µM), inactives show top-dose activity change, negative = inhibition, usual class: inhibitors; hit rate 5.4% among 310,000; note: % is set by controls: 0 for no effect and ±100 for the full control effect; nearly all actives have a fitted effect of over 60% in size
Target sequence (P51450 whole entry, looked up, the tested form may be a part): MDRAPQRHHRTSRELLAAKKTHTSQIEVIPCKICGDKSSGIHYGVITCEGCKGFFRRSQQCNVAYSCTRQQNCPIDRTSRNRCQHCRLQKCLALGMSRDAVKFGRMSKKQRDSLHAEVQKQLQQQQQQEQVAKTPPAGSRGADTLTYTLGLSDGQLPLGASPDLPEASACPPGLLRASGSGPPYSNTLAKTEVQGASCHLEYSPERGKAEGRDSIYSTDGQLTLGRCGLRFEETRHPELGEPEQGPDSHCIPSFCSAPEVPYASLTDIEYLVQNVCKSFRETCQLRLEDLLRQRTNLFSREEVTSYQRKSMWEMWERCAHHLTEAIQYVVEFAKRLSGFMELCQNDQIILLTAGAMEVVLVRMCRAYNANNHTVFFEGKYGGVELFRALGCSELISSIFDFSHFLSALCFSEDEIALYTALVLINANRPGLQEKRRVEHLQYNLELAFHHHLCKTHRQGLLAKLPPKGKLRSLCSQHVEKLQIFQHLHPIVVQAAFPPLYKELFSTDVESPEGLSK
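Read-out: Photinus luciferase luminescence; inhibitors lower reporter signal. Insect Schneider cells with Gal4-ROR gamma fusion under metallothionein promoter, UAS reporter; 700 uM final copper sulfate induction, 20 hr, ambient temperature.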
VP16 counter: VP16 counterscreen qHTS for inhibitors of ROR gamma transcriptional activity | Potency, µM (doses to about 53.6 µM), inactives show at the top dose activity, negative = inhibition, usual class: inhibitors | hit rate 3.5% among 310,000 | AID 2546, 2010 | Drosophila S2 Gal4-VP16 UAS-luciferase, luminescence, 20 h;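 note: Gal4-VP16 expression switched on by copper sulfate through the metallothionein promoter; % is set by controls: 0 for no effect and ±100 for the full control effect; nearly all actives have a fitted effect of over 50% in size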
MCF10A rerep: A quantitative high throughput screen for small molecules that induce DNA re-replication in MCF 10a normal breast cells; Potency, µM (top dose mostly 46.1 µM), inactives show at the highest dose activity, positive = re-replication, actives largely listed as activators; hit rate 2.9% among 350,000; MCF 10A DNA re-replication, Hoechst nuclear intensity, 48 h; note: % of control where 0% means no effect; nearly all actives have a fitted effect of over 50% in size
KB-V1 MDR tox: qHTS assay for MDR1-selective chemotherapeutics: Primary screen using the drug-selected MDR subline cells KB-V1 | hit rate 3.4% among 400,000 | Potency, µM (doses to about 46.1 µM), hits mostly cytotoxic | KB-V1 MDR cells viability, CellTiter-Glo, 72 h; note: % is set by controls: 0 for no effect and ±100 for the full control effect; nearly all actives have a fitted effect of over 60% in size
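Cytotoxicity via CellTiter-Glo luminescence after 72 h compound exposure at 37 degrees C. Cells: drug-selected KB-V1 line, DMEM phenol-red free plus 10% FBS. Compounds tested at multiple concentrations; normalized data fitted to concentration-effect curves.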
* = called active by the depositor; i = inactive; ? = inconclusive; / = not tested or not shown; [ ] = remark or other dose. Calls come from the whole dose curve; as a rule, active = well fitted curve in the direction sought with a large enough effect; inconclusive = small, poorly fitted or top-dose-only effect, or another doubt; inactive = no such curve, though single readings can be large; an effect the other way counts as inactive or inconclusive. Potency is the fitted concentration of half-maximal effect.

SMILES	KB-3-1 tox	SW480 rereplic	RORg inh	VP16 counter	MCF10A rerep	KB-V1 MDR tox
COc1ccc(C(=O)Oc2c(Sc3ccc(Cl)cc3)c(C)nn2C(C)(C)C)cc1OC	i	/	/	/	/	i
CS(=O)(=O)N(CC(=O)Nc1ccc2c(c1)OCCO2)c1ccc2c(c1)OCO2	i	-3.5%	?	6.4%	11.2%	i
CCCS(=O)(=O)NC(=O)C1(C)CCN(C(=O)c2nc(C)oc2C)C1 (stereo not given)	i	/	/	/	/	i
C=CCCC(=O)N1C[C@@H](CO)[C@@H](NC)C[C@H]1c1ccccc1Br	i	/	/	/	/	i
CCCCC(C)/C=C(C)/C=C(\C)C(=O)NC1=CC(O)(/C=C/C=C/C=C/C(=O)NC2=C(O)CCC2=O)C2OC2C1=O (stereo not given)	/	/	0.562µM*	1.26µM*	/	/
O=S(=O)(Nc1ccc(-c2ccc(N3CCCC3)nn2)cc1)c1cc(F)ccc1F	i	/	/	/	/	i
Oc1ccc(Br)cc1-c1ccn[nH]1	i	38.1%	2.82µM*	6.31µM*	?	i
COc1cc(C)c(NC(=S)Nc2cccc(Cl)c2C)cc1OC	i	-2.3%	12.6µM*	?	4.7%	i
COc1ccc(C(=O)Nc2nc3ccc(S(C)(=O)=O)cc3s2)cc1	i	11.8%	14.0%	-1.8%	?	i
Cc1ccc2nc(CSc3nc(C)cc(C)c3C#N)[nH]c2c1	i	4.61µM*	?	-6.5%	1.84µM*	i
COc1c(Cl)cc(Cl)cc1C(=O)Nc1ccc(CN2CCCCC2)cc1	i	-0.7%	24.3%	8.4%[10 µM]	11.6µM*	i
O=C(/C=C/c1ccccc1)Nc1scc(-c2ccccc2)c1C(=O)O	i	-1.0%	-32.6%	?	-0.9%	i
Cc1cc2c(cc(C(=O)OCC(=O)NCc3cccs3)n2C(C)C)o1	9.2µM*	8.2µM*	24.4%[0.365 µM]	/	2.91µM*	?
CN(CC(=O)Nc1ccc(SC(F)F)cc1)C1CCCCC1	i	?	22.3%	0.2%	-0.8%	?
CCCn1c(NCc2cccc(OC)c2O)nc2ccccc21	i	2.0%	?	3.3%	-0.6%	8.2µM*
O=C(OCc1ccccc1)N1C=CC2CC1c1c(Cl)cccc12 (stereo not given)	i	12.9%	/	/	23.1µM*	i
Cc1cccc(OCC(=O)Nc2nonc2-c2ccc(Br)cc2)c1C	i	/	/	/	/	i
O=C(CCCN1C(=O)c2cccnc2Oc2ccc(Cl)cc21)NCc1ccccc1F	i	/	/	/	/	i
O=C1NC2C3CC(c4ccccc43)C12 (stereo not given)	i	/	/	/	/	i
COc1ncc2nc(-c3cc(F)cc(F)c3)c(=O)n(-c3ccccc3)c2n1	/	/	-2.4%	2.8%	/	/
CCc1nc2ccccc2nc1N1CCN(S(=O)(=O)c2ccc(Cl)cc2)CC1	i	1.8%	41.9%	2.0%	?	i
Cc1ccc(C(=O)NNC2=Nc3cccc4cccc2c34)cc1	?	-4.4%	0.891µM*	1.41µM*	5.8%	9.2µM*
Cc1cccc(NC(=S)NCCc2ccccc2)n1	i	?	0.562µM*	3.16µM*	-1.9%[9.22 µM]	?
CCC(=O)Nc1nc2ccccc2n1Cc1ccccc1	?	5.6%	0.708µM*	2.24µM*	6.4%	i
CCOC(=O)Nc1ccc2c(c1)ncn2C1CCCCC1	i	12.5%	12.8%	4.4%	-8.6%	18.4µM*
SMILES	KB-3-1 tox	SW480 rereplic	RORg inh	VP16 counter	MCF10A rerep	KB-V1 MDR tox
Cc1cc(NC(=O)CCSc2nc(-c3ccco3)cc(C(F)(F)F)n2)no1	i	-31.0%	-7.8%	?	-10.9%	i
Cc1ccc(NC(=S)NNC(=O)C2CC2c2ccc(C)cc2)cc1 (stereo not given)	i	38.8%	11.2µM*	?	7.6%	i
CC1(CCc2ccccc2)NC(=O)N(CC(=O)Nc2ccc(S(N)(=O)=O)cc2)C1=O (stereo not given)	i	-3.3%	-1.5%	8.4%	7.5%	i
OCC#CCSc1nnc(-c2ccccc2Br)o1	i	?	-29.4%	-29.7%	11.6µM*	i
O=C(/C=C/c1ccccc1)Nc1cccc(C(=O)O)c1	i	-7.8%	3.98µM*	5.62µM*	-4.0%	i
OC(COCc1cccs1)CN1CCN(c2cccc(C(F)(F)F)c2)CC1 (stereo not given)	i	-4.4%	0.4%	-3.4%	19.1%	23.1µM*
O=S(=O)(c1ccc(N2CC=C(c3ccccc3)CC2)nc1)N1CCCC1	?	?	-4.0%	2.1%	23.1µM*	8.2µM*
O=C(O)c1ccc(O)c2ncccc12	i	/	/	/	/	i
C/C(=N\Nc1ccccn1)c1ccc2c(c1)OCO2	i	-6.1%	?	?	-6.2%	i
COc1cccc2c1OC[C@@H](CO)[C@H]2N(C)C(=O)Nc1ccc(Cl)cc1Cl	23.1µM*	-3.9%	8.7%	1.5%	4.2%	3.26µM*
Cc1cc(Nc2ccccc2C)n2nc(Cc3ccc(Cl)cc3)nc2n1	i	/	/	/	/	i
O=C(NCCc1csc(-c2cccc(F)c2)n1)c1cccs1	i	/	/	/	/	i
O=C(Nc1nccs1)c1cc(-c2ccco2)nc2ccccc12	i	-0.2%	-26.7%	7.2%	-1.7%	i
CCCCN(C)c1nc2c(S(=O)(=O)c3ccc(CC)cc3)nnn2c2ccc(Cl)cc12	i	/	/	/	/	i
CC(CCc1ccccc1)NC(=O)C(=O)NCc1ccccc1 (stereo not given)	i	-1.1%	3.6%	-5.6%	16.4%	?
O=C(COc1ccccc1)NCC(c1ccc(Cl)cc1)N1CCCCC1 (stereo not given)	i	/	/	/	/	i
Cc1ccc(SCC(c2ccccc2)N2CCN(C)CCC2=O)cc1 (stereo not given)	/	/	-19.4%	-4.2%	/	/
O=C1Nc2cc(C(=O)NCCCN3CCCC3)ccc2S/C1=C/c1ccccc1F	i	18.4µM*	-39.0%	-16.0%	?	i
Cc1cccc(N2CCN(C(=O)Cn3cccc3C(=O)c3ccccc3)CC2)c1C	?	?	2.9%	13.1%	?	16.4µM*
CC1CCCCC1NC(=S)Nc1ccc(SC(F)F)cc1 (stereo not given)	?	-1.9%	6.31µM*	11.2µM*	?	?
